# Assays:
# Assay in all cases: DAPPL (digital affinity profiling via proximity ligation, sequencing); 10 mM Tris-HCl pH 7.5, 50 mM NaCl, 1 mM DTT, 4% glycerol, room temperature, 30 min; GST-TFs on glutathione beads, 16-mer random dsDNA library, 0.1% formaldehyde crosslink after washing; high values mean tight binding
# [1] = target: T1, FLI1 (Homo sapiens, UniProt Q01543 1-452); details: protein: recombinant; tags: N-terminal GST; dsDNA, one strand shown
# T1 sequence: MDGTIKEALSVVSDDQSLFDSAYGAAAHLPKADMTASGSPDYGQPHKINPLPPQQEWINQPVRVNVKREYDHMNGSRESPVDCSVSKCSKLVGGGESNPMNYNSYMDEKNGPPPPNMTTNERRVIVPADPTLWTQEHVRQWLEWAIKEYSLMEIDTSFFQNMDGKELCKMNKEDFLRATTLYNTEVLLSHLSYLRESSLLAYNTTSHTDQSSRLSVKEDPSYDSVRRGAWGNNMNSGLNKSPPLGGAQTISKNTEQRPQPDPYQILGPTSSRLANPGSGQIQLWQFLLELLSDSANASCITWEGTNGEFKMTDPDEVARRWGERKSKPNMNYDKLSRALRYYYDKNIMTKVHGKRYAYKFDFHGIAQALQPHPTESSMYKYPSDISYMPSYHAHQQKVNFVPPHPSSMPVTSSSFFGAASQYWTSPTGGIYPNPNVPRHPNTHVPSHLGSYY
# How it was run: (§1)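 Binding signal is defined as a hexamer's read frequency for one factor over its frequency for the tag-only sample. To obtain reads, GST-fused human transcription factors were expressed in yeast, captured on glutathione beads, barcoded with DNA and pooled with that sample. Pools met 200 nmole of a 16-mer random double-stranded DNA library in Tris/NaCl/DTT/glycerol buffer for 30 min at room temperature before washing, 0.1% formaldehyde crosslinking, proximity ligation (BsaI/T4 ligase, 1 h, 37 °C), PCR and Illumina NextSeq500 sequencing.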
# [2] = target: T2, ELK1 (Homo sapiens, UniProt P19419 1-428); details: protein: recombinant; tags: N-terminal GST; dsDNA, one strand shown
# T2 sequence: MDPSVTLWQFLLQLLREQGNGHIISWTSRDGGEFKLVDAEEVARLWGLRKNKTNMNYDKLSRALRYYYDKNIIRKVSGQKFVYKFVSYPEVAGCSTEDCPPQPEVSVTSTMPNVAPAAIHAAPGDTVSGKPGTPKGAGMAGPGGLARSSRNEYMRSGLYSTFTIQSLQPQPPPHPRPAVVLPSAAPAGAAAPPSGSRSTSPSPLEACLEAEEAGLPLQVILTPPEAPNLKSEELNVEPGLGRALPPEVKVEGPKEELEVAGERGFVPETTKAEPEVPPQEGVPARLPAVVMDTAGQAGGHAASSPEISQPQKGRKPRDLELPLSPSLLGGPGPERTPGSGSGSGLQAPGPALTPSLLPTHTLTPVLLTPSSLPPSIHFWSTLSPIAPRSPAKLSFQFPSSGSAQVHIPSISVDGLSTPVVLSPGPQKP
# How it was run: as §1
# [3] = target: T3, GABPA (Homo sapiens, UniProt Q06546 1-454); details: protein: recombinant; tags: N-terminal GST; dsDNA, one strand shown
# T3 sequence: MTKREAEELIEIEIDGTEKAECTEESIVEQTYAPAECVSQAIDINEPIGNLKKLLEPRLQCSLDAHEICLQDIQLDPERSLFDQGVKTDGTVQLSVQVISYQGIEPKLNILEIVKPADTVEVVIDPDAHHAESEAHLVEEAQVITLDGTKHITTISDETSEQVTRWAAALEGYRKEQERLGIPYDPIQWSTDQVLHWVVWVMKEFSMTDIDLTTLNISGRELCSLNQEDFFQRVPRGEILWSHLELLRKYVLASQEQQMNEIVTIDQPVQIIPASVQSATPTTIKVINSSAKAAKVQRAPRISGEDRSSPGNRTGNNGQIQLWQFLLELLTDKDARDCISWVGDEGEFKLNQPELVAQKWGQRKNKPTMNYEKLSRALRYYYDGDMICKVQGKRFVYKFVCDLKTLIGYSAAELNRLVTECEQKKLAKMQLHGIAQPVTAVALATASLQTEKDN
# How it was run: as §1
# [4] = target: T4, ERG (Homo sapiens, UniProt P11308 1-479); details: protein: recombinant; tags: N-terminal GST; dsDNA, one strand shown
# T4 sequence: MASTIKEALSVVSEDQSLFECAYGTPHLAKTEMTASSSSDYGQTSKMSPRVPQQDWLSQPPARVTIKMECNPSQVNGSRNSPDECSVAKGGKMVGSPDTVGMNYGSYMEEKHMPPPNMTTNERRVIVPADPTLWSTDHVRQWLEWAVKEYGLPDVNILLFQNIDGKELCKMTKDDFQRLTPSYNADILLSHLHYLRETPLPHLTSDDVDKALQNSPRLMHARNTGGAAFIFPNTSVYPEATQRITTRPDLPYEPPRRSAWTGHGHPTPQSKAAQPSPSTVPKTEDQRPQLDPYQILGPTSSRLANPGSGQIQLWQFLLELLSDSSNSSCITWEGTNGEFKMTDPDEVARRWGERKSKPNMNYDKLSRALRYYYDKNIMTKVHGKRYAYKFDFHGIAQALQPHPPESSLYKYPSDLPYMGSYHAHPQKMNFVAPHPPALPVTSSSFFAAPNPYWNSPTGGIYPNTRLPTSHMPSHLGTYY
# How it was run: as §1
# [5] = target: ELF1 (Homo sapiens, UniProt P32519 1-619); details: protein: recombinant; tags: N-terminal GST; dsDNA, one strand shown
# How it was run: as §1
# [6] = target: T5, EHF (Homo sapiens, UniProt Q9NZC4 1-300); details: protein: recombinant; tags: N-terminal GST; dsDNA, one strand shown
# T5 sequence: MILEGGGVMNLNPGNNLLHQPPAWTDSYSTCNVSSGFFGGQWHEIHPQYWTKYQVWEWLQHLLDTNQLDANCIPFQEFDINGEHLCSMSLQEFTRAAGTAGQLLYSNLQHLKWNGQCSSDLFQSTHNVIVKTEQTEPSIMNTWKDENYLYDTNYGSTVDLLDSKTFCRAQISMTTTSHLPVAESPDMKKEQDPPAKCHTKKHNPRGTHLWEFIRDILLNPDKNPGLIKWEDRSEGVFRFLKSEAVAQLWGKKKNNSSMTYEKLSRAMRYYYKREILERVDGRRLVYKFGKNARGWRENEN
# How it was run: as §1
# [7] = target: SPI1 (Homo sapiens, UniProt P17947 1-270); details: protein: recombinant; tags: N-terminal GST; dsDNA, one strand shown
# How it was run: as §1
# [8] = target: SPIB (Homo sapiens, UniProt Q01892 1-262); details: protein: recombinant; tags: N-terminal GST; dsDNA, one strand shown
# How it was run: as §1
# [9] = target: T6, ELK3 (Homo sapiens, UniProt P41970 1-407); details: protein: recombinant; tags: N-terminal GST; dsDNA, one strand shown
# T6 sequence: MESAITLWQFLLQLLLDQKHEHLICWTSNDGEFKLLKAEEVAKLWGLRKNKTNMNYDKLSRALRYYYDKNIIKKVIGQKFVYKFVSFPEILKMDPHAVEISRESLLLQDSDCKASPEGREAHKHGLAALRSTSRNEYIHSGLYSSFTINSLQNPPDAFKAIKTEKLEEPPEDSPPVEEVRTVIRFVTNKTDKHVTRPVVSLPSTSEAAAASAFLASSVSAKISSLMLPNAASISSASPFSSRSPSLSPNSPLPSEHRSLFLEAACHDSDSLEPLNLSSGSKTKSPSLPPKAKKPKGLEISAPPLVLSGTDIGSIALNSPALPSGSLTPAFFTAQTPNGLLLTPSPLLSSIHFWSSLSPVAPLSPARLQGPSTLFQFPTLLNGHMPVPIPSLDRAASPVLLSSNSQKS
# How it was run: as §1
# [10] = target: T7, FEV (Homo sapiens, UniProt Q99581 1-238); details: protein: recombinant; tags: N-terminal GST; dsDNA, one strand shown
# T7 sequence: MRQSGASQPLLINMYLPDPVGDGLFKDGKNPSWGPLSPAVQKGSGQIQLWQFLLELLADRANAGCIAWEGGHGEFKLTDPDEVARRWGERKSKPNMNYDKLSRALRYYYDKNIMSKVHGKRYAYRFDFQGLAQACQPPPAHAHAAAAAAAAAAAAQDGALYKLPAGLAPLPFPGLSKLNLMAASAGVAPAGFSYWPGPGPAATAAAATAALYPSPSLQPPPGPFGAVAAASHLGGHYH
# How it was run: as §1
# [11] = target: ETV5 (Homo sapiens, UniProt P41161 1-510); details: protein: recombinant; tags: N-terminal GST; dsDNA, one strand shown
# How it was run: as §1
# [12] = target: HSF1 (Homo sapiens, UniProt Q00613 1-529); details: protein: recombinant; tags: N-terminal GST; chain copies: 3; dsDNA, one strand shown
# How it was run: as §1
# [13] = target: T8, SPIC (Homo sapiens, UniProt Q8N5J4 1-248); details: protein: recombinant; tags: N-terminal GST; dsDNA, one strand shown
# T8 sequence: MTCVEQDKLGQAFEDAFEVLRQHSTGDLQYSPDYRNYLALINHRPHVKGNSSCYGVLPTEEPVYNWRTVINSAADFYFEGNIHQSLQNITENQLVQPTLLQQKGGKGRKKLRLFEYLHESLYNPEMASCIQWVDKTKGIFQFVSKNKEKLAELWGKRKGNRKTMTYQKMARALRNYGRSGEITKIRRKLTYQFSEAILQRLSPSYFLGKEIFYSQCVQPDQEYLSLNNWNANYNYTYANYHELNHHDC
# How it was run: as §1
# [14] = target: ELF4 (Homo sapiens, UniProt Q99607 1-663); details: protein: recombinant; tags: N-terminal GST; dsDNA, one strand shown
# How it was run: as §1
# [15] = target: T9, ELK4 (Homo sapiens, UniProt P28324-2 1-405); details: protein: recombinant; tags: N-terminal GST; dsDNA, one strand shown
# T9 sequence: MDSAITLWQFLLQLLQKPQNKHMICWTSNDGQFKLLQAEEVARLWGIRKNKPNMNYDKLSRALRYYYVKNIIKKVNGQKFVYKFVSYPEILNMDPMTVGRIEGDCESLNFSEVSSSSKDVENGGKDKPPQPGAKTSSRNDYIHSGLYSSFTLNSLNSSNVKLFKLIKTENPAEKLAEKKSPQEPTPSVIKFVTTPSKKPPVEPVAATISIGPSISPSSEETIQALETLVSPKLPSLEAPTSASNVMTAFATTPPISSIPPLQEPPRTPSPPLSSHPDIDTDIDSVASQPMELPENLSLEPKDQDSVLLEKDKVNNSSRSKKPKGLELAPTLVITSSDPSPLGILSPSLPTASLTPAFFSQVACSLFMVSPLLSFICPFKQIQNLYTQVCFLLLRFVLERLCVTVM
# How it was run: as §1
# [16] = target: T10, ETV2 (Homo sapiens, UniProt O00321 1-342); details: protein: recombinant; tags: N-terminal GST; dsDNA, one strand shown
# T10 sequence: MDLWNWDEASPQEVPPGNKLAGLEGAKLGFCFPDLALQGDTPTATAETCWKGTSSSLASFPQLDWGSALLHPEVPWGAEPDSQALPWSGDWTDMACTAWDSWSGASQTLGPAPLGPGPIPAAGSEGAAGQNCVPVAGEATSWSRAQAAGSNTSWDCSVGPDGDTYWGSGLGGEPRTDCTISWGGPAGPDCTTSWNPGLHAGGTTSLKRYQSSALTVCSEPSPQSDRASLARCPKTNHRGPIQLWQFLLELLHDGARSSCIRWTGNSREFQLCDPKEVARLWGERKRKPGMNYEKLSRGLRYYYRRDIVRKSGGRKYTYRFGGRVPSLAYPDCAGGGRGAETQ
# How it was run: as §1
# [17] = target: T11, ELF3 (Homo sapiens, UniProt P78545 1-371); details: protein: recombinant; tags: N-terminal GST; dsDNA, one strand shown
# T11 sequence: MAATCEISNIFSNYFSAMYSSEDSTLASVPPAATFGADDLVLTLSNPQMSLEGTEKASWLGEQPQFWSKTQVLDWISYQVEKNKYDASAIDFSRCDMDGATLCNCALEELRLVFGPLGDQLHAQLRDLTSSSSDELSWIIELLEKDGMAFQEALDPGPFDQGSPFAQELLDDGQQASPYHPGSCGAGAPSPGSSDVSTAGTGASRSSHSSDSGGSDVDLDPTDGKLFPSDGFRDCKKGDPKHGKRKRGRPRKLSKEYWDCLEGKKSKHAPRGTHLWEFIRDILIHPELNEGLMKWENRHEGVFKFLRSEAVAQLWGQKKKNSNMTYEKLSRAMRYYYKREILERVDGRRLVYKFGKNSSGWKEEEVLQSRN
# How it was run: as §1
# [18] = target: CRX (Homo sapiens, UniProt O43186 1-299); details: protein: recombinant; tags: N-terminal GST; dsDNA, one strand shown
# How it was run: as §1
# [19] = target: ETV1 (Homo sapiens, UniProt P50549 1-477); details: protein: recombinant; tags: N-terminal GST; dsDNA, one strand shown
# How it was run: as §1
# Sequence of ETV1 (P50549 whole entry): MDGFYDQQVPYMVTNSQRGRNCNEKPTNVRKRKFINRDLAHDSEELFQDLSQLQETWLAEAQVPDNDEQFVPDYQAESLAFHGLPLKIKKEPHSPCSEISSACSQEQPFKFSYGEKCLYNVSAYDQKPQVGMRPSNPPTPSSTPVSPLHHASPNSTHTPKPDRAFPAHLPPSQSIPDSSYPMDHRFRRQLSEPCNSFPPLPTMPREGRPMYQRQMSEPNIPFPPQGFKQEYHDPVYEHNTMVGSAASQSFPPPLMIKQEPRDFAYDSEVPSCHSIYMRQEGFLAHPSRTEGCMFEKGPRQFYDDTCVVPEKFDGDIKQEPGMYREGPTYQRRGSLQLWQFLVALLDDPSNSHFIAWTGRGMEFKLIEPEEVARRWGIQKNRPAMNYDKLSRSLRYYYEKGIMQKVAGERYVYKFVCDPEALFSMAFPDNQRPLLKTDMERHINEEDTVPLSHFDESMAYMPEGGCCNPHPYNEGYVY
# Sequence of ELF4 (Q99607 whole entry): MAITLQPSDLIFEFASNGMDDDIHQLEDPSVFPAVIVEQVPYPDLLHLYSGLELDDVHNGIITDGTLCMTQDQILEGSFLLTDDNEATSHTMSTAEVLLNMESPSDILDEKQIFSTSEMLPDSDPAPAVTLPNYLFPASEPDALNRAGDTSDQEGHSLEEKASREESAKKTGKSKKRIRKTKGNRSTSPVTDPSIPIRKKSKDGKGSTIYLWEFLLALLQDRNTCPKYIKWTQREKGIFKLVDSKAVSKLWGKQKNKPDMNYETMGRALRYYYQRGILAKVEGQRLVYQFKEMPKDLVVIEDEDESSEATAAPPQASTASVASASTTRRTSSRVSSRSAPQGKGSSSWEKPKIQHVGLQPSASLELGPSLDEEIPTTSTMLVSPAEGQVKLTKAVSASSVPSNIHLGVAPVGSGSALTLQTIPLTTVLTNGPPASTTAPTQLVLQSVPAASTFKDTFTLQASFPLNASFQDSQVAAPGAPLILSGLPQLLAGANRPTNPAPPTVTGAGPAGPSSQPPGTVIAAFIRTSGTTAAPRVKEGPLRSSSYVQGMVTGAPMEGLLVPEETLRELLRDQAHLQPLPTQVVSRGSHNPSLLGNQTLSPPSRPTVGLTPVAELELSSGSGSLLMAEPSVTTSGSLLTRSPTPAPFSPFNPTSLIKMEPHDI
# Sequence of HSF1 (Q00613 whole entry): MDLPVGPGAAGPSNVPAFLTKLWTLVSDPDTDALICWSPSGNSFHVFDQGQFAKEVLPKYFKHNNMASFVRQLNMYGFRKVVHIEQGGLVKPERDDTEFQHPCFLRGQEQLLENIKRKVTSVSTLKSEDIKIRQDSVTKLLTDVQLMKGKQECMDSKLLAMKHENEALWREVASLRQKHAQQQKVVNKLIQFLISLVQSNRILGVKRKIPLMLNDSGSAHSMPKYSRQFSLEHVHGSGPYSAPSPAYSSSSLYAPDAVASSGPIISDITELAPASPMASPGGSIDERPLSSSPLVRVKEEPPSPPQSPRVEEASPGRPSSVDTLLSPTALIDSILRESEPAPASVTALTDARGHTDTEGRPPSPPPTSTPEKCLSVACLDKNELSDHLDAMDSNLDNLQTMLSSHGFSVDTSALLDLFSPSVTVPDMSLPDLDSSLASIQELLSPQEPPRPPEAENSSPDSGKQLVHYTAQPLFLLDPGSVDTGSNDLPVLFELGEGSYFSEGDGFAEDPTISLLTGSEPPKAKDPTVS
# Sequence of SPIB (Q01892 whole entry): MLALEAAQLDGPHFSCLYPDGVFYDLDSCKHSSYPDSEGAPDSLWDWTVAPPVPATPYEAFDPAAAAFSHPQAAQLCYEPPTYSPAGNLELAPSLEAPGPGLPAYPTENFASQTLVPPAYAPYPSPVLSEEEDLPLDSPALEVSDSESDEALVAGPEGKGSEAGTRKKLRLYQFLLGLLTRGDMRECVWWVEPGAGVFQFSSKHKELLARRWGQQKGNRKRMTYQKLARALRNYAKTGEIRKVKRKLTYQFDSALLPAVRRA
# Sequence of ETV5 (P41161 whole entry): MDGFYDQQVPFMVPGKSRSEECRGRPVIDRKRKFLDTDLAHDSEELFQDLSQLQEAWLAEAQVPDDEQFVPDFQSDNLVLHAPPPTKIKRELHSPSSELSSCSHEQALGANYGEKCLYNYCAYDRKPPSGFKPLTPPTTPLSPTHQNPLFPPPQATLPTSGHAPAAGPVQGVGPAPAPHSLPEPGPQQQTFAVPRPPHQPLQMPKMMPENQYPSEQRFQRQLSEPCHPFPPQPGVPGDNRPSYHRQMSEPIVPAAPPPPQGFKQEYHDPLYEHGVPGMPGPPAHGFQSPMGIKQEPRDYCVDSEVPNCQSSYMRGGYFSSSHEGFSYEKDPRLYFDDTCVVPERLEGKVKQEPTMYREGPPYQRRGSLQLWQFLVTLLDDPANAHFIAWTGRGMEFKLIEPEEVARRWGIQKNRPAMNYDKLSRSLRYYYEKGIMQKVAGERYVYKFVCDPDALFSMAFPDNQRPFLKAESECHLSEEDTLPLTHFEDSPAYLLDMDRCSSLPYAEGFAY
# Sequence of ELF1 (P32519 whole entry): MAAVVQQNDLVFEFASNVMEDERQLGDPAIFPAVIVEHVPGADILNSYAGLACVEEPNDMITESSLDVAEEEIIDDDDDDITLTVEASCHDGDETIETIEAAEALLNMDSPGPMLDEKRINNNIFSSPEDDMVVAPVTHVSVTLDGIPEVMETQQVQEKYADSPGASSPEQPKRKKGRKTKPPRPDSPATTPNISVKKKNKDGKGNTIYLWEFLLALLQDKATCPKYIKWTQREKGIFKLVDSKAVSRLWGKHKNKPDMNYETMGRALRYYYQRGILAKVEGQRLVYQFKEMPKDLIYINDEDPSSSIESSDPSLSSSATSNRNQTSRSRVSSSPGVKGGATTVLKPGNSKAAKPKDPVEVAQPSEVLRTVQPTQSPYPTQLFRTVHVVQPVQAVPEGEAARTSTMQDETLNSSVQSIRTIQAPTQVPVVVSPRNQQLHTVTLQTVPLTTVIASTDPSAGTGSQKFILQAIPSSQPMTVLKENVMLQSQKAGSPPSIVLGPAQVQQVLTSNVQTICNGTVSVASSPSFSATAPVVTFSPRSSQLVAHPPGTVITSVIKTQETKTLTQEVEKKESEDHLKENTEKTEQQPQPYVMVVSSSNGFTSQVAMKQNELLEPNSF
# Sequence of CRX (O43186 whole entry): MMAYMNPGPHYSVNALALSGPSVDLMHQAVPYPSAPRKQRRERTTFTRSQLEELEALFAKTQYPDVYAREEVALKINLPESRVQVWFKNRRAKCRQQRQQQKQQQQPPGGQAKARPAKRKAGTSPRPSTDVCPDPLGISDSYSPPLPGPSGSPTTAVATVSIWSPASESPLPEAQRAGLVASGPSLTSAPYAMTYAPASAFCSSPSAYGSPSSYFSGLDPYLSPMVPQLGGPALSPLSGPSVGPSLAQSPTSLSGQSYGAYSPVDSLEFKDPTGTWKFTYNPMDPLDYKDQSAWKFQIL
sequence,measurement,setting,value
CAATAT,binding signal,[1],"1.27 fold enrichment (6-mer frequency, TF over GST control)"
same,binding signal,[2],"1.29 fold enrichment (6-mer frequency, TF over GST control)"
same,binding signal,[3],"1.26 fold enrichment (6-mer frequency, TF over GST control)"
same,binding signal,[4],"1.2 fold enrichment (6-mer frequency, TF over GST control)"
same,binding signal,[5],"1.28 fold enrichment (6-mer frequency, TF over GST control)"
same,binding signal,[6],"1.24 fold enrichment (6-mer frequency, TF over GST control)"
same,binding signal,[7],"1.23 fold enrichment (6-mer frequency, TF over GST control)"
same,binding signal,[8],"1.23 fold enrichment (6-mer frequency, TF over GST control)"
same,binding signal,[9],"1.31 fold enrichment (6-mer frequency, TF over GST control)"
same,binding signal,[10],"1.25 fold enrichment (6-mer frequency, TF over GST control)"
same,binding signal,[11],"1.33 fold enrichment (6-mer frequency, TF over GST control)"
same,binding signal,[12],"1.11 fold enrichment (6-mer frequency, TF over GST control)"
same,binding signal,[13],"1.23 fold enrichment (6-mer frequency, TF over GST control)"
same,binding signal,[14],"1.28 fold enrichment (6-mer frequency, TF over GST control)"
same,binding signal,[15],"1.31 fold enrichment (6-mer frequency, TF over GST control)"
same,binding signal,[16],"1.29 fold enrichment (6-mer frequency, TF over GST control)"
same,binding signal,[17],"1.28 fold enrichment (6-mer frequency, TF over GST control)"
same,binding signal,[18],"1.15 fold enrichment (6-mer frequency, TF over GST control)"
same,binding signal,[19],"1.27 fold enrichment (6-mer frequency, TF over GST control)"
